Data taken from PubChem BioAssay AID1986 (Sanford-Burnham Center for Chemical Genomics, 2009).
Hit rate of the full screen: of about 290,000 compounds, about 890 (0.31%) were called active. Rule as the data show it: active = inhibition mostly above about 52% (no sharp cut-off); inactive = mostly below about 76%. The entries come from a sample that favours actives as a whole.

Assay: inhibitors of HIV fusion peptide binding, primary screen, biochemical, uHTS, fluorescence dequenching (AID 1986)
Settings: cell-free peptide binding, 30 min, stronger effect = higher value
[1] = measured here: repeat confirmation average inhibition, at 18.6 µM

Structure (SMILES) | inhibition (at 20 µM) | inhibition [1]
CC1=NN(c2ccc(C)cc2C)C(=O)C1C(c1ccccc1O)C1C(=O)N(c2ccc(C)cc2C)N=C1C (stereo not given) | 3.7% (inactive) | 
CC1CCCN(C2(O)C(=O)Nc3ccc(Cl)cc32)C1 (stereo not given) | -0.9% (inactive) | 
CC(=O)N1CCC(=O)Nc2ccc([N+](=O)[O-])cc21 | -0.3% (inactive) | 
CC(C)Nc1cc(N2CCCC2)ccc1[N+](=O)[O-] | -0.2% (inactive) | 
Clc1ncc(Cn2cccn2)s1 | -0.3% (inactive) | 
CSc1ccc(S(=O)(=O)N2CCC(C(=O)NCC3CCCO3)CC2)cc1 (stereo not given) | -1.2% (inactive) | 
COc1ccc(CN2C(=O)/C(=C/c3ccc(-c4ccc(Cl)c(C(=O)O)c4)o3)SC2=S)cc1 | 139% (inactive) | 
O=C1CCC(C(=O)Nc2cc(C(F)(F)F)ccc2-n2cncn2)=NN1 | -0.2% (inactive) | 
COc1cccc2c(C)c(C(=O)O)[nH]c12 | 67.9% (active) | 
COc1ccc(/C=N/N=C2/NC(=O)C(CC(=O)O)S2)cc1OCc1ccc(Cl)cc1Cl (stereo not given) | 50.6% (inactive) | 47.2%
COc1cc(/C=C2/C(=O)ON=C2c2ccccc2)ccc1O | 10.6% (inactive) | 
CC1CCc2c(sc(NC(=O)C3c4ccccc4Oc4ccccc43)c2C(N)=O)C1 (stereo not given) | -1.5% (inactive) | 
CN1C2C=C(N(CCc3ccccc3)C(=O)c3ccc(Cl)cc3)CC1CC2 (stereo not given) | -0.4% (inactive) | 
Cc1ccc(-c2c(C#N)c(N)n(-c3ccccc3)c(=O)c2C#N)cc1 | -0.6% (inactive) | 
Cn1nc(C(F)(F)F)cc1-c1ccc(/C=C(\C#N)C(=O)c2cccc(C(F)(F)F)c2)s1 | 55.2% (active) | 
COc1ccc(/C=C/c2cccc[n+]2C)c(O)c1 | 2.7% (inactive) | 
COc1ccc(Cl)cc1N=Cc1c(O)c2ccccc2oc1=O | 0.2% (inactive) | 
CCN(CC)C(=O)Cn1cc(S(=O)(=O)CC(=O)Nc2ccccc2C)c2ccccc21 | 1.2% (inactive) | 
CC(=O)Nc1ccc(S(=O)(=O)Nc2nc3ccccc3nc2Nc2ccc(S(N)(=O)=O)cc2)cc1 | 37.9% (inactive) | 
Cc1[nH]n(-c2ccccc2)c(=O)c1/C=C1/C=c2ccccc2=N1 | -2.5% (inactive) | 
CC(C)(C)C(=O)Nc1cccc(-c2nc3ccccc3[nH]2)c1 | 1.3% (inactive) | 
CCCCCc1ccc(-c2cn(Cc3ccc(C(=O)c4ccccc4)cc3)nn2)cc1 | 1% (inactive) | 
C=CCN(C(=O)CN1CCCCC1)c1nc(-c2ccccc2)cs1 | -1.5% (inactive) | 

Structure (SMILES) | inhibition (at 20 µM) | inhibition [1]
O=C1C=C(Nc2ccc(Cl)cc2)C(=O)N1c1ccc(Cl)cc1 | 54.8% (active) | 
CC(Oc1ccccc1)C(=O)NNC(=O)c1cccs1 (stereo not given) | -0.2% (inactive) | 
CN(C)c1nc(N)c([N+](=O)[O-])c(NCc2ccccc2)n1 | -1.3% (inactive) | 
CC1CCN(C(=O)CSc2nc3ccccc3c(=O)[nH]2)CC1 | -0.9% (inactive) | 
O=C(O)CC/C(=C\c1cccc(NC(=O)c2ccccc2Cl)c1)c1nc2ccccc2s1 | 64.7% (inactive) | 17.1%
COc1ccc(/C=C2\SC(=S)N(C(Cc3ccccc3)C(=O)O)C2=O)cc1 (stereo not given) | 38.4% (inactive) | 
COc1ccc(C)cc1S(=O)(=O)NC1CCCCCC1 | -1.6% (inactive) | 
CC(C(=O)N1CCc2ccccc21)n1cccc1 (stereo not given) | -2.3% (inactive) | 
CC1=CSC2=NC(=O)/C(=C\c3cccn3-c3ccccc3)C(=N)N12 | 8.7% (inactive) | 
COc1cccc(NC(=O)N2CCC(NC(=O)C(Cc3ccccc3F)NC(C)=O)CC2)c1 (stereo not given) | -0.5% (inactive) | 
CCCCCCc1cc2cc(-c3nnc(-c4ccccc4O)o3)c(=O)oc2cc1O | 65.1% (inactive) | 47.7%
CCCCCCCNC(=O)C1(CC2CC(c3ccc(Cl)cc3)=NO2)CCN(C(=O)OC(C)(C)C)CC1 (stereo not given) | 0.6% (inactive) | 
N/C(=N\OC(=O)COc1ccc(Cl)cc1Cl)c1cccnc1 | 1.4% (inactive) | 
CCOc1ccc(-n2cnnn2)cc1S(=O)(=O)NC1CC1 | 0.2% (inactive) | 
CC(C)P(=O)(Cc1cccc(C#N)c1)C(C)C | 3.5% (inactive) | 
O=C(O)c1cccc(-c2ccc(/C=c3/sc4nc5ccccc5n4c3=O)o2)c1 | 78% (active) | 
Cc1ccc(-c2onc3ccc(C=O)cc23)cc1 | -0.6% (inactive) | 
COC(=O)c1sccc1NC(=O)Nc1ccc(OC)cc1 | 1.8% (inactive) | 
O=C(CCCN1C(=O)/C(=C/c2ccccc2)SC1=S)Nc1ccc(C(=O)O)c(O)c1 | 60.7% (inactive) | 40.5%
Cc1ccc(/C=C2\Oc3c(ccc(O)c3CN3CCN(C)CC3)C2=O)cc1 | 45.4% (inactive) | 
CCN(CC)c1ccc(/C=C(/C#N)C(=O)NC(C)C)o1 | 113% (active) | 
CCOC(=O)c1cc(-c2ccc(/C=C3/C(=O)NC(=O)C(C#N)=C3C)o2)ccc1Cl | 65.1% (active) | 
C[n+]1ccc(/C=C/c2c[nH]c3ccccc23)cc1 | 82.6% (active) | 
